In assay [1] the target is Protein phosphatase 1D (Homo sapiens) (UniProt O15297). In words: Rhodamine-PBP qHTS Assay for Modulators of WT P53-Induced Phosphatase 1 (WIP1) (AID 1347425). In short, it runs like this:
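WIP1 (5 nM final) was preincubated with compound for 1 hour at room temperature. It then dephosphorylated 10 uM VEPPL-pS-QETFS peptide in Tris-HCl pH 7.5 with 30 mM MgCl2. Released Pi was detected by 10 uM Rh-PBP fluorescence (ex 525/em 598 nm) read at 1-min intervals for 11 min, as delta f1 - f0.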
For orientation: qHTS replaces the single test concentration by a dilution series.

Assay [2] is described as follows: Primary qHTS for inhibitors of La Crosse Virus (LACV) - induced cell death in SH-SY5Y cells (AID 1508616).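 Further: top concentration of the series differs between compounds; higher means more rescue of cells from virus-induced death.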 In short, it runs like this:
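Readout was luminescence from ATPLite 1step added after a 6-day LACV infection (0.01 MOI) of SH-SY5Y cells that had received pin-transferred compound 24 hr after seeding.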

Assay [3] deals with Calcium and integrin-binding protein 1 (Homo sapiens) (UniProt Q99828). In words: Primary qHTS for Identification of Calcium Integrin Binding Protein 1 (CIB1) Competitor (AID 1508620).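 Further: GST tagged CIB1 binding a fluorescein labelled alphaIIb integrin peptide tracer; top concentration of the series differs between compounds.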 In short, it runs like this: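 CIB1-GST (1 uM final) and compound incubated 15 min at room temperature before adding FITC-alphaIIb peptide tracer (100 nM final). Competition for binding read by fluorescence polarization (ex 480, em 540) after another 15 min at room temperature.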
Chain of Calcium and integrin-binding protein 1 (Homo sapiens) (Q99828 whole entry, looked up): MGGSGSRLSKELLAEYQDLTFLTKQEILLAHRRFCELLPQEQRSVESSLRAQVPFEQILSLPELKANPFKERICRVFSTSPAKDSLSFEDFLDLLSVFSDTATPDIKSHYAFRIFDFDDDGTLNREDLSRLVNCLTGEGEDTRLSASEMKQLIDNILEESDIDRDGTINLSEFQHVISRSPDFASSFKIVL

A short description of assay [4]: Primary qHTS for small molecule stabilizers of the endoplasmic reticulum resident proteome: Secreted ER Calcium Modulated Protein (SERCaMP) assay (AID 1508630). Summed up:
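GLuc-SERCaMP-expressing SH-SY5Y cells, pretreated 16 h with compound, are challenged with thapsigargin to empty ER calcium stores; after 4 h, coelenterazine is added directly to the medium and luminescence is imaged.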

A short description of assay [5]: A High-Content qHTS Against Drug Library for the Identification of Small Molecules that Inhibit DYT1 Early Onset Primary Dystonia-Associated Cell Pathology (AID 1645839; calls by dose curve; further: series mostly up to about 46 µM). In short, it runs like this:
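In this high-content image screen, delE TorsinA mislocalization in inducible Flp-In 293 cells is scored as %pathology, with cell count serving as the counterscreen. Compound exposure lasts 48 h under tetracycline induction in reduced-serum medium.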

Assay [6] deals with Cytochrome P450 2D6 (Homo sapiens) (UniProt P10635). In words: Cytochrome P450 family 2 subfamily D member 6 (CYP2D6) small molecule antagonists: luciferase biochemical (cell-free) qHTS assay (AID 1645840; active means well fitted curve in the direction sought with a large enough effect in the repeat runs; an effect the other way counts as inactive or inconclusive; further: nearly all actives have a fitted effect of over 55% in size; further: potency means the concentration at half of the fitted maximal effect). Summed up:
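P450-Glo luminescent screen: recombinant CYP2D6 enzyme–proluciferin substrate mix preincubated with compound 10 min at room temperature, then NADPH regeneration added for 1 h at room temperature. Detection reagent added for 20 min; luciferin light read as relative luminescence units.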

Assay [7] has as its target Cytochrome P450 2C9 (Homo sapiens) (UniProt P11712). In words: Cytochrome P450 family 2 subfamily C member 9 (CYP2C9) small molecule antagonists: luciferase biochemical (cell-free) qHTS assay (AID 1645842; active means well fitted curve in the direction sought with a large enough effect in the repeat runs; an effect the other way counts as inactive or inconclusive; further: nearly all actives have a fitted effect of over 55% in size; further: potency means the concentration at half of the fitted maximal effect). Summed up:
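Luminescence, after 20 min with luciferin detection reagent, reflected CYP2C9 turnover during a 1 h NADPH-driven reaction at 37C. Enzyme-substrate mix contained 0.4% bovine serum albumin and was preincubated with compound 10 min at room temperature.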

A short description of assay [8]: Primary qHTS for inhibitors of nuclear receptor binding SET domain protein 2 (NSD2) in an isogenic RCH-ACV NSD2 p.E1099K mutant (9B) (AID 1645876). Further: nearly all actives have a fitted effect of over 70% in size. Further: potency means the concentration at half of the fitted maximal effect.
A short description of assay [9]: Validation qHTS assay for inhibitors of Activation Induced Cytidine Deaminase (AID): UDG Counterscreen signal (AID 1347427). In short, it runs like this: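 Counterscreen read of UDG activity (2 U/mL, 4/3x) in the FRET deamination format with AID (1 uM, 4/3x), DJC20/DJC23 substrates (250 nM, 4x), 4 h at room temperature. NaOH stop, fluorescence at 560 ex/665 em.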

Assay [10] has as its target Single-stranded DNA cytosine deaminase (Homo sapiens) (UniProt Q9GZX7). As to the kind of experiment: Validation qHTS assay for inhibitors of Activation Induced Cytidine Deaminase (AID): AID signal (AID 1347429). In short, it runs like this:
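In this coupled qHTS, AID deaminates a FRET-labelled ssDNA substrate in the presence of UDG over 4 hr at room temperature. Compounds span up to 114 uM final.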

Assay [11] has as its target Calcium and integrin-binding protein 1 (Homo sapiens) (UniProt Q99828). In words: Validation qHTS for Identification of Calcium Integrin Binding protein 1 (CIB1) Competitor (AID 1508618). In short, it runs like this:
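Fluorescence polarization with 1 uM CIB1-GST and 100 nM FITC-alphaIIb peptide in HEPES pH 7.4, NaCl, 5 mM CaCl2, Tween20. Compounds at up to 114 uM final, preincubated with protein 15 min; read after 15 min more at RT.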

In assay [12] the target is Protein phosphatase 1D (Homo sapiens) (UniProt O15297). As to the kind of experiment: RapidFire Mass Spectrometry qHTS Assay for Modulators of WT P53-Induced Phosphatase 1 (WIP1) (AID 1347424).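 Further: amount of dephosphorylated VEPPL-S-QETFS peptide product formed by WIP1; series mostly up to about 63 µM.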 Summed up:
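10 nM WIP1 + cpd, 1 h RT; + 2 uM VEPPL-pS-QETFS, 5 min RT; stop 0.5% formic acid; labelled product standard 1 uM; RapidFire MS. Buffer 50 mM Tris pH 7.5, 30 mM MgCl2, 1 mM TCEP.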

The next assay has as its target Papain (Carica papaya) (UniProt P00784). As to the kind of experiment: Primary qHTS assay for inhibitors of the protease papain (AID 1645873).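 Further: papain turnover of Z-FR-AMC read as the AMC fluorescence gain over 10 min; series mostly up to about 50 µM.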

For 17 compounds, outcome and Potency results are on record in PubChem BioAssay (NCATS).

Structures are written as SMILES. Values joined by “and” are separate entries in the source; they are usually repeats but may differ in a detail not shown here. Identical values can stand only once. Records with an inconclusive call do not appear. A structure can be active in one record and inactive in another. Active and inactive are the calls of the source. Unless noted, the call rests on the fitted dose curve; in most records, active means well fitted curve in the direction sought with a large enough effect; inconclusive means small, poorly fitted or top-dose-only effect, or another doubt; inactive means no such curve, though single readings can be large; an effect the other way counts as inactive or inconclusive.

Chain of Cytochrome P450 2D6 (Homo sapiens) (P10635 whole entry, looked up): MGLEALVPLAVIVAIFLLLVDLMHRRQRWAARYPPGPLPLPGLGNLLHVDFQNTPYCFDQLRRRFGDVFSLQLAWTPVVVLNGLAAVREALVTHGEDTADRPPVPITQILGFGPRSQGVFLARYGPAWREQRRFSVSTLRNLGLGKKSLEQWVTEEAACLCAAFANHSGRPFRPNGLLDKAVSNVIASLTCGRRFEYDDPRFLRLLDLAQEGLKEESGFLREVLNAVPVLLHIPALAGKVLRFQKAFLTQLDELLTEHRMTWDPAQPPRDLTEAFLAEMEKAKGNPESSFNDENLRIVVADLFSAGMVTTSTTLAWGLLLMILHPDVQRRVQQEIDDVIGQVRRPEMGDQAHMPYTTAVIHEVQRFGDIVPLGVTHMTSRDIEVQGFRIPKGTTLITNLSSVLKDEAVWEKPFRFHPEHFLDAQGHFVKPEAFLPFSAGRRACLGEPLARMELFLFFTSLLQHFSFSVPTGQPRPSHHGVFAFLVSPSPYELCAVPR
Chain of Papain (Carica papaya) (P00784 whole entry, looked up): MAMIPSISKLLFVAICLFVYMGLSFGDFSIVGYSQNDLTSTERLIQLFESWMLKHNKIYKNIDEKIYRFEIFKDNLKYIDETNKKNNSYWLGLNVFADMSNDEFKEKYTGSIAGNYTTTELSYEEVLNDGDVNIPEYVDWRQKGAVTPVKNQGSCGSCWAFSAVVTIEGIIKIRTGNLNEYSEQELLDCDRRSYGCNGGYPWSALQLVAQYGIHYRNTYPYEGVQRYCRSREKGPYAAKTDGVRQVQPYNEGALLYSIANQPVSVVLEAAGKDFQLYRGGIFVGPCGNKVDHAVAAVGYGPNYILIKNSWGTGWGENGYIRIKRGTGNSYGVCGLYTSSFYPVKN
Chain of Cytochrome P450 2C9 (Homo sapiens) (P11712 whole entry, looked up): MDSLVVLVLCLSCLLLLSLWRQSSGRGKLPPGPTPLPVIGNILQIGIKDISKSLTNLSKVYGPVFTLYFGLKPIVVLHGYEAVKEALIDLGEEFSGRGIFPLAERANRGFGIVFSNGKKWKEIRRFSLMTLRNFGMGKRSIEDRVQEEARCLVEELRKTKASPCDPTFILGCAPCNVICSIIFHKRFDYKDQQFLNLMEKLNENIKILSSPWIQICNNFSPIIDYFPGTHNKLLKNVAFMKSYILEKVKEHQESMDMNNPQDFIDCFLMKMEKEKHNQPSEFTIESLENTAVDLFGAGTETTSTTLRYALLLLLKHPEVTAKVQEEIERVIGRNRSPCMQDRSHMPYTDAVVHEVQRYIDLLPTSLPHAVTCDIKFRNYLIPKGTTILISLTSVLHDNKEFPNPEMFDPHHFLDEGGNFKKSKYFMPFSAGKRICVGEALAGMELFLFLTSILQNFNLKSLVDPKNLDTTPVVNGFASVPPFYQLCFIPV
Chain of Protein phosphatase 1D (Homo sapiens) (O15297 whole entry, looked up): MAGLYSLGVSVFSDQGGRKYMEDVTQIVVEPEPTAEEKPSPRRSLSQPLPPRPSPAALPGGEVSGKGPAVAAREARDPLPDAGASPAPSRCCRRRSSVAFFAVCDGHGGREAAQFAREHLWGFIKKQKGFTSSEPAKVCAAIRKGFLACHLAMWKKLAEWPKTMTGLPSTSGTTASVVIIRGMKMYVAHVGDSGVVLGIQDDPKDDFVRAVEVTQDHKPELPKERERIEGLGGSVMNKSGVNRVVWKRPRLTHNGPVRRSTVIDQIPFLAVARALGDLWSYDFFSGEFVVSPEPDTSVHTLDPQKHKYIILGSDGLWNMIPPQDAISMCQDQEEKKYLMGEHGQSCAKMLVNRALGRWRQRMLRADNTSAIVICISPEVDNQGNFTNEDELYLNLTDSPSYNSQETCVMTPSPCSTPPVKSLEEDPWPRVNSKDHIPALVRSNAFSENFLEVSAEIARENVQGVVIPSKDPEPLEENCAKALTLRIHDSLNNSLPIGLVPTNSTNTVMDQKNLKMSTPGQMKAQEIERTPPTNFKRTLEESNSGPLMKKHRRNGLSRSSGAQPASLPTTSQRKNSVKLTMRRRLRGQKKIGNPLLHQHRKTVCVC
Chain of Single-stranded DNA cytosine deaminase (Homo sapiens) (Q9GZX7 whole entry, looked up): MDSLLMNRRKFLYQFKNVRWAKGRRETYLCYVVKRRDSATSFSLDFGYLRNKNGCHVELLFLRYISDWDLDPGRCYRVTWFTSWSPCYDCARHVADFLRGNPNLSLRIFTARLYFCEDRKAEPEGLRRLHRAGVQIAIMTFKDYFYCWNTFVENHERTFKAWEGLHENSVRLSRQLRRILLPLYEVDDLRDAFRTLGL

As for `Cc1nc2n(c(=O)c1CCN1CCC(c3noc4cc(F)ccc34)CC1)CCCC2`, the compound was called inactive in assay [1]. For the same compound, the Potency result in assay [2], in [3], in assay [4], in [5], in assay [7] and in assay [8] was “inactive” each time. Further, the Potency in [6] was 2.75 µM (active).

For `O=C1NC(=O)C(c2ccccc2[N+](=O)[O-])=C1Nc1ccc(O)c(Cl)c1`, the Potency entry in [9], in assay [2], in assay [3] and in assay [4] was “inactive” throughout. The compound was classed as inactive in assay [10]. Also, in assay [8], the Potency was 13.2 µM (active).

For the compound `Cc1ccc(Nc2nccc(N(C)c3ccc4c(C)n(C)nc4c3)n2)cc1S(N)(=O)=O`, the compound was called inactive in assay [1]. For the same compound, the Potency entry in assay [2], in [3], in [4] and in assay [5] was “inactive” in each case. Moreover, the Potency in [7] was 15.5 µM (active); in assay [8], 5.31 µM (active) and 1.83 µM (active) and 4.17 µM (active).

With `Cc1cccc(C#Cc2ccccc2)n1`, the Potency result in [9], in assay [2] and in assay [4] was “inactive” each time. The outcome in [10] and in assay [11] was inactive.

For the compound `CC(=O)Nc1ccc(O)cc1`, the Potency result in assay [12], in assay [4], in [5], in [6] and in assay [7] was “inactive” throughout. Further, the result in assay [1] was inactive.

`OC(CN1CCN(c2cccc(Cl)c2)CC1)C(c1ccccc1)c1ccccc1` (stereo not drawn): the Potency entry in [9], in assay [2] and in assay [4] was “inactive” each time. Besides, the outcome in assay [10] was inactive.

Take `Oc1ccc2ccccc2c1SSc1c(O)ccc2ccccc12`: the result in assay [10] was inactive. The Potency result in assay [2] is “inactive”. The Potency in assay [8] is 23.5 µM (active) and 16.4 µM (active).

On to `Cc1ccc(NC(=O)c2ccc(CN3CCN(C)CC3)cc2)cc1Nc1nccc(-c2cccnc2)n1`, for which the Potency entry in assay [12], in [2], in assay [4] and in assay [6] was “inactive” each time. The compound was classed as inactive in [1]. The Potency entry in [7] is “inactive and 23.9 µM (active)”; in assay [8], 15 µM (active) and 20.6 µM (active) and 18.6 µM (active).

As to `CCCOc1ccc2nc(NC(=O)OC)[nH]c2c1`, the compound was classed as inactive in assay [1]. Further, the Potency result in assay [2], in assay [3], in assay [4], in [5], in assay [6] and in assay [7] was “inactive” each time. Also, the Potency in assay [8] was 411 nM (active) and 417 nM (active).

On to `CN(C)CCc1c[nH]c2ccc(Cn3cncn3)cc12`, for which the Potency result in assay [4] is “inactive”.

For the compound `CC(C)c1ccc2oc3nc(N)c(C(=O)O)cc3c(=O)c2c1`, the Potency result in assay [12], in assay [3], in [4], in [5] and in assay [8] was “inactive” throughout. For the same compound, the compound was classed as inactive in assay [1]. Also, the Potency in assay [6] and in assay [7] was 13.8 µM (active) each time.

For the compound `C=CCc1cc(OC)c(O)c(C(=O)NCCO)c1`, in assay [1], the compound was classed as inactive. Moreover, the Potency entry in assay [2], in assay [3], in [4], in assay [5], in [6] and in assay [7] was “inactive” each time.

Take `O=C(CCc1ccc(O)cc1)c1c(O)cc(O)cc1O`: the Potency result (in assay [9]; in assay [2]; in [4]; with Papain (Carica papaya); in assay [8]) was “inactive” each time. Also, the compound was called inactive in assay [10] and in assay [11].

For the compound `CN(C)CCCC1(c2ccc(F)cc2)OCc2cc(C#N)ccc21` (stereo not drawn), the Potency result (in assay [9]; in [2]; in assay [3]; in [4]; in the assay with Papain (Carica papaya)) was “inactive” throughout. For the same compound, the outcome in [10] and in assay [11] was inactive.

`Cc1ccc(C(=O)c2cc(O)c(O)c([N+](=O)[O-])c2)cc1`: the compound was called inactive in assay [1]. In addition, the Potency entry in assay [2], in assay [3], in assay [4] and in assay [6] was “inactive” in each case. The Potency in assay [7] was 5.49 µM (active).

In the case of `NCCCCNCCCN`, the Potency result (in [9]; in assay [2]; in [3]; in assay [4]; with Papain (Carica papaya)) was “inactive” in each case. For the same compound, the call in assay [10] and in assay [11] was inactive.

For `O=c1ccc2ccc(O)c(O)c2o1`, the Potency result in assay [9], in assay [2], in [3], in assay [4] and in assay [6] was “inactive” each time. In addition, the call in assay [10] was inactive.
